Abeta yeast res: A-beta toxicity reversal in yeast; yeast expressing A-beta42, growth rescue, OD600, 48 h; response scale: 0% DMSO, 100% iron-clioquinol control; Potency, µM (series often up to 46.1 µM), most hits filed as activators; 410,000 compounds, 0.063% hits; note: nearly all actives have a fitted effect of over 55% in size
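Growth rescue measured by 600 nm absorbance after 48 h yeast culture at 30 C with compound. Values normalized between DMSO and an equimolar ferric chloride plus clioquinol control.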
FUS yeast rescue: rescues growth of FUS-expressing yeast; 390,000 compounds, 0.24% hits; AID 1347120; Potency, µM (titrated, usually from 76.6 µM), hits mostly activators; S. cerevisiae FUS-expressing, growth rescue, OD600, 24 h;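 note: plate controls were DMSO vehicle for no effect and reference control for full effect; nearly all actives have a fitted effect of over 55% in size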
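Compound concentration series was pinned onto galactose-induced FUS-expressing yeast seeded at OD 0.005. Plates sat 24hr at 30C; absorbance at 600 nm gave growth. DMSO served as background control.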
aSyn rescue: inhibitors of alpha-synuclein toxicity in yeast; Yeast expressing alpha-synuclein, growth rescue, BacTiter-Glo, 24 h; Potency, µM (doses to about 46.1 µM), inactives show at the highest dose growth rescue (activation), hits mostly activators; 370,000 compounds, 0.14% hits; AID 652106; note: % of control where 0% means no effect; nearly all actives have a fitted effect of over 65% in size
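Rescue of yeast growth: cells expressing toxic alpha-synuclein, induced in galactose at OD600 0.02, incubated with compound 24 h at 30 C. ATP luminescence quantified growth; inhibitors of toxicity appear as activators.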
TDP43 rescue: inhibitors of TDP-43 toxicity in yeast; TDP-43 expressing yeast growth rescue, BacTiter-Glo, 24 h; Potency, µM (top dose mostly 46.1 µM), inactives show at the top dose growth rescue (activation), hits mostly activators; 410,000 compounds, 1.8% hits; AID 652104; note: % of control where 0% means no effect; nearly all actives have a fitted effect of over 50% in size
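Cell-based yeast growth screen: TDP-43 expression induced in galactose, inoculum OD600=0.02 after raffinose pregrowth to mid-log. Read-out BacTiter-Glo luminescence at 24 hr, 30 deg C; inhibition of toxicity seen as signal increase.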
Starred values were filed as active, the others as inactive; i = inactive; ? = inconclusive; . = not tested or not shown. Only some compounds are listed: those with a hit (about 2.1% of all), similar ones and a draw of the others. Calls come from the whole dose curve; as a rule, active = well fitted curve in the direction sought with a large enough effect; inconclusive = small, poorly fitted or top-dose-only effect, or another doubt; inactive = no such curve, though single readings can be large; an effect the other way counts as inactive or inconclusive. Potency is the fitted concentration of half-maximal effect.

SMILES	Abeta yeast res	FUS yeast rescue	aSyn rescue	TDP43 rescue
COc1cc2nc(NC3CCN(C)CC3)nc(NC3CCN(C)CC3)c2cc1OC	.	.	0%	.
c1ccc(-c2ccc(-c3csc4ncnc(Sc5nnnn5-c5ccccc5)c34)cc2)cc1	.	.	1%	.
Cc1nc2c3cc(F)ccc3n(Cc3ccccc3F)c2s1	i	i	-19%	11µM*
O=C(NC(=S)N1CCN(c2ccc(Cl)cc2[N+](=O)[O-])CC1)c1ccco1	i	i	-1%	13µM*
Cc1ccc(NC(=O)CCCn2c(=O)c3cccn3c3cccnc32)cc1C	i	i	.	4%
Cc1ccc(OCC(=O)NNC(=S)NC(=O)C2CCCCC2)c(C)c1	i	i	?	13µM*
COc1ccccc1OCC(=O)N1CCN(C(=O)COc2ccccc2OC)CC1	i	i	2%	-4%
O=C(Nc1ccc(Nc2ccccc2)cc1)c1ccc(Cl)cc1	i	i	11%	5%
C=C1CC2(OC1=O)c1ccccc1CCc1ccccc12	i	.	7%	1.8µM*
NNC(=O)c1ccc(COc2ccc3ccccc3c2)cc1	i	i	-7%	16µM*
Cc1cc(C(=O)CN2C(=O)c3ccccc3S2(=O)=O)c(C)n1-c1ccccc1	i	?	21%	?
CC(=O)Nc1ccc(Nc2ncnc3c2c(-c2ccccc2)cn3-c2ccccc2)cc1	i	i	.	?
COc1cc(C(=O)Nc2ccc(-c3nc4ccccc4o3)c(O)c2)cc(OC)c1OC	i	i	.	8%
CCCOc1ccc(NC(=O)CC2C(=O)OCC3CCCCN32)cc1 (stereo unspecified)	i	i	3%	35µM*
CCOC(=O)c1ccc(NC(=O)CSc2nnc(SCc3cccc4ccccc34)s2)cc1	.	i	.	.
COc1ccccc1/C=C/c1nc(C#N)c(NCc2ccccc2)o1	i	i	.	?
O=C(OC12CCCN(C1)/C(=C/c1cccc(Cl)c1)C2)c1ccc(F)cc1 (stereo unspecified)	.	i	.	.
COc1ccc([N+](=O)[O-])cc1NC(=S)NC(C)=O	i	i	2%	4%
N#Cc1nc(-c2cccs2)oc1NCc1ccc2c(c1)OCO2	i	i	1%	28µM*
CC(C)c1ccc(Nc2ncnc3c2c(-c2ccccc2)cn3-c2ccccc2)cc1	i	i	.	6%
O=C(N/N=C/c1cc(Br)cc(Cl)c1O)c1ccc2c(c1)OCO2	i	i	5.6µM*	6.3µM*
O=C(O)c1ccc(Nc2ccc(F)c(F)c2)c([N+](=O)[O-])c1	i	i	6%	11µM*
CCOC(=O)Nc1ccc2c(c1)N(C(=O)CCN(C)C)c1ccccc1S2	i	i	13%	20µM*
CCCCCn1nnnc1C1(C)CN(S(C)(=O)=O)CC(=O)N1Cc1ccco1 (stereo unspecified)	.	i	.	.
COc1ccc(Cl)cc1NC(=O)NCCN1CCCCC1	i	i	0%	.
SMILES	Abeta yeast res	FUS yeast rescue	aSyn rescue	TDP43 rescue
CCOC(=O)c1c(-c2ccc(OC)cc2)csc1/N=C/C1=C(O)CCCC1=O	i	?	11%	8.9µM*
CCc1ccccc1NC(=S)NCCSc1ccc(Cl)cc1	i	i	-8%	13µM*
CCCOc1ccc(C(=O)Nc2ccc(NC(=O)c3ccccc3)c(Br)c2)cc1	i	i	.	13%
CCCN1CNc2c(c(=O)[nH]c(=S)n2CCc2ccc(C)cc2C)C1	.	.	-5%	.
Cc1[nH]nc2c1-c1nc3ccccc3nc1C(C)(C)C2	i	i	0%	22µM*
Brc1ccc(-c2nc(-c3ccncc3)no2)cc1	i	i	2%	4%
Cc1cc(-c2nnc3n2N=C(c2ccccc2Br)CS3)n[nH]1	?	i	-1%	1%
CCCCN(C)C(=O)c1sc(=O)n(Cc2cc(Cl)ccc2OC)c1C	i	i	10%	?
CCOC(=O)c1noc2nc(C)n(Cc3ccc([N+](=O)[O-])cc3)c(=O)c12	i	i	.	16%
COc1ccccc1NC(=O)Nc1nc(CC(=O)N2CCN(c3ccccc3F)CC2)cs1	i	28µM*	0%	0%
COc1cccc(C(O)c2nc(-c3ccc4ccccc4c3)cs2)c1 (stereo unspecified)	i	?	?	22µM*
Cc1ccc(C23CC4CC(CC(CC(=O)NC(C)(C)CO)(C4)C2)C3)cc1	i	i	2%	35µM*
Cc1ccc(C2CCN(C(=O)Nc3ccc(Cl)c(Cl)c3)C2)cc1 (stereo unspecified)	i	i	.	?
COC(=O)CCCC(=O)Nc1ccc(Cl)c(Cl)c1	i	i	-4%	10µM*
Cc1cccc(OCCSc2nncn2C)c1	i	i	3%	11%
N/C(=N\OC(=O)CCCOc1ccccc1)c1ccncc1	i	i	9%	-3%
O=C(CCCC(=O)c1ccccc1)Nc1ccc(F)cc1	i	i	-8%	5.6µM*
CC(C(=O)Nc1ccccc1)N1C(=O)c2ccccc2C1=O (stereo unspecified)	i	i	1%	9%
Cn1nc(C(=O)Nc2cccc(C(F)(F)F)c2)c2ccccc2c1=O	i	.	9%	11µM*
CC(C)CNC(=O)CC1Oc2ccccc2NC1=O (stereo unspecified)	.	i	.	.
Fc1cccc(Nc2ncnc3sccc23)c1	i	i	-8%	20µM*
COC(=O)[C@]12C[C@H](CC(=O)NCCCN3CCCC3=O)C(=O)N(CCC3=CCCCC3)C1=C[C@H](C(C)C)O[C@@H]2C1CC1	.	i	.	.
CC(=O)n1c(-c2ccccc2)c(-c2ccccc2)n(C)c1=O	i	i	-7%	13µM*
CC(C)(C)c1ccc(Oc2ccc(N)cn2)cc1	?	i	28%	20µM*
CC(=O)NC1=CC(=O)c2nonc2C1=O	.	.	-1%	.
CC(=O)Nc1cc(C(=O)NCc2ccc(C)cc2)ccc1Sc1ccc(C)cc1	i	?	.	20µM*
O=C(COC(=O)CNC(=O)C1CCCCC1)NC1CCCC1	.	.	-2%	.
Clc1ccccc1Cn1ccc2ccc(-c3ccc4ccn(Cc5ccccc5Cl)c4c3)cc21	.	i	.	.
CC1(C(=O)NC(=S)N(CCC#N)c2ccccc2)CC1(Cl)Cl (stereo unspecified)	i	i	-2%	11%
Cc1nc(Nc2nc3c(c(=O)[nH]2)CCC3)nc2ccccc12	i	i	11µM*	14µM*

Assay outcomes from PubChem BioAssay.
